Bioassay records deposited in PubChem by National Center for Advancing Translational Sciences (NCATS).
Shiga inhibitor = Shiga toxin inhibition; actives 9.2% (n = 290,000); inhibition, % at 38.7 µM; Vero cells, Shiga toxin protein synthesis inhibition reporter; in the data active = inhibition mostly above about 28%, no sharp cut-off; inactive = mostly below about 43%; also: 0% is about no effect
Cycloheximide cs = counter-screen for Shiga toxin inhibitors: cycloheximide protein synthesis inhibition | cell reporter, cycloheximide protein synthesis inhibition counterscreen | max response, % | actives 12% (n = 300,000) | AID 2314; in the data active = max response mostly above about 13%, no sharp cut-off; inactive = mostly below about 14%; also: read at 38.3 µM for the half of the compounds with a filed dose; 0% is about no effect
FMDV inh = blocks foot and mouth disease virus; FMDV antiviral cell-based qHTS; Potency, µM (highest dose often 57.9 µM), inactives show at the highest dose activity change, negative = inhibition, usual class: inhibitors; actives 1.2% (n = 410,000); AID 1159524; calls by dose curve; tested in HEK293T cells; also: read-out not given here; potency is read from the fitted curve at half-maximal effect; % is scaled to controls: 0 for no effect and ±100 for the full control effect; nearly all actives have a fitted effect of over 45% in size
Sm TGR block = S. mansoni TGR enzyme inhibition; Q962Y6; purified TGR, DTNB reduction, TNB absorbance 405 nm; Potency, µM (titrated, usually from 114 µM), inactives show at the highest dose activity change, negative = inhibition, usual class: inhibitors; actives 3% (n = 360,000); AID 485364; active = well fitted inhibition curve with a large enough effect; inconclusive = small, poorly fitted or top-dose-only effect; inactive = no such curve, though single readings can be large or run the other way; also: potency is read from the fitted curve at half-maximal effect; % is scaled to controls: 0 for no effect and ±100 for the full control effect; nearly all actives have a fitted effect of over 60% in size
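Kinetic colorimetric format: TGR-catalysed, NADPH-driven DTNB reduction monitored via TNB absorbance. Enzyme dispensed at 20 nM; compound exposure 15 min at room temperature before reaction start.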
Numbers without * were called inactive; u = inconclusive; x = not tested or not shown; [ ] = another dose, or the depositor's remark. A selection: hits, their analogues and other compounds. The true share with any hit is near 12%.

SMILES | Shiga inhibitor | Cycloheximide cs | FMDV inh | Sm TGR block
O=C(Nc1ccc2nn(-c3ccc(F)cc3)nc2c1)c1cccc2c(Cl)cccc12 | x | x | 0% | 47%
O=C(c1cc2cc(Br)ccc2o1)N1CCCC1 | 61* | 39* | 49% | 2%
COc1ccc(C(=O)NCCc2c[nH]c3ccccc23)cc1[N+](=O)[O-] | 3 | 7.4* | -30% | -3%
CNc1nc(SCc2ccc(C)cc2)nc2c1CCCC2 | 55* | 37* | 1% | 19%
Fc1cccc(Cl)c1C1Nc2cccc3cccc(c23)N1 | 34 | 24* | -14% | u
COc1cccc(N=Cc2c(O)n(Cc3ccco3)c(=O)[nH]c2=O)c1 | -3 | -1 | -9% | 25µM*
CN(Cc1ccccc1)C(=O)c1ccc2c(c1)N(Cc1ccccc1F)C(=O)c1ccccc1S2(=O)=O | x | x | 43% | -9%
C=CCSc1nnc(-c2cccc3ccccc23)o1 | x | x | -8% | x
COc1ccccc1OCCNC(=O)c1ccc2c(c1)OCCO2 | x | x | -13% | -11%
NS(=O)(=O)c1ccc(NC(=S)Nc2ccc(F)c(F)c2)cc1 | 2 | -1 | -2% | 25µM*
COc1ccc(-c2nc3ccccc3n3c(-c4ccc(OC)cc4)c4c(=O)n(C)c(=O)n(C)c4c23)cc1 | x | x | -23% | 8%
COc1ccc(S(=O)(=O)Nc2ccc3c(c2)CCCN3S(=O)(=O)c2ccc(C)cc2)cc1F | x | x | -12% | -18%
CCN1C(=O)c2cccc3c(S(=O)(=O)NCc4cccnc4)ccc1c23 | -5 | -3 | 13% | -13%
Cn1c(SCc2c(F)cccc2Cl)nnc1-c1cccs1 | 68* | 28* | 88% | 7%
CCOC(=O)c1sc(NC(=O)C(C)Oc2ccc(OC)cc2)c(C(=O)OCC)c1C (configuration not stated) | x | x | -28% | 5%
O=C(NCC1Cc2cccc(-c3cncnc3)c2O1)C1CC1 (configuration not stated) | x | x | -14% | x
CCOc1cccc(C(=O)NC(=S)Nc2ccc(N3CCN(CC)CC3)cc2)c1 | 51 | 0 | 4% | x
O=C(N/N=C/c1ccc(Cl)cc1Cl)c1ccc(-n2cnnn2)cc1 | x | x | -4% | -13%
CNC(=O)c1ccc(NC(=O)C2CCN(c3ncnc4sc(C)c(C)c34)CC2)cc1 | -2 | -1 | 0% | -27%
COc1ccc(OC)c2nc(-c3cccnc3)ccc12 | 48* | 29* | 46% | -14%
CC(=O)CCc1oc2ccc([N+](=O)[O-])cc2c1-c1ccc(C)o1 | -15 | 1 | -5% | 20µM*
COc1cc(/C=C/CN2CCC(CO)(CC3CCCCO3)CC2)ccc1O (configuration not stated) | -11 | 0 | -10% | 13µM*
CC(=O)c1ccc(OCCCOc2cccc3cccnc23)cc1 | -3 | 3 | -8% | -4%
O=C(CCC1CCCN(C(=O)C2(c3ccccc3)CC2)C1)N1CCN(c2ccccn2)CC1 (configuration not stated) | 42 | 20* | u | 6%
COc1ccccc1CNS(=O)(=O)c1cnc(N)nc1 | x | x | 2% | 0%
SMILES | Shiga inhibitor | Cycloheximide cs | FMDV inh | Sm TGR block
CC(C#Cc1c([C@@H](C)Oc2ccccc2)nnn1Cc1ccccc1)Oc1ccccc1 (some centres not stated) | -3 | 9 | -26% | 7.9µM*
Cc1ccccc1NC(=O)Cn1c(=O)n(CCC(=O)NCc2ccc3c(c2)OCO3)c(=O)c2sccc21 | x | x | 19% | 7%
Cc1c(Cl)cccc1NC(=O)CCS(=O)(=O)c1ccc2c(c1)CC(C)N2C(=O)C1CC1 (configuration not stated) | x | x | 0% | 6%
CCOC(Cn1c(-c2ccc(OC)cc2)nc2ccccc21)OCC | 9 | 16 | 16% | -8%
CCN(C(=O)c1cccc(Br)c1)c1ccccc1 | -5 | 1 | -20% | 5%
O=C1CN(C(=O)c2ccc3nc(Cc4cccc(Cl)c4)oc3c2)CCN1 | -15 | -1 | -8% | -22%
Cc1ccccc1Nc1c(-c2ccc(N3CCOCC3)cc2)nc2cnccn12 | 73 | 25* | 21% | -2%
CN(C)/C=C/c1oc2ccc(O)cc2c1[N+](=O)[O-] | 146* | 37 | 42% | -10%
CCc1ccc(C(=O)Nc2ccc(C)c(NS(C)(=O)=O)c2)cc1 | 39 | 7.6* | -10% | 3%
CC(C)Oc1ccccc1C1CC(=O)Nc2cc3c(cc21)OCCO3 (configuration not stated) | -6 | 2 | u | -2%
COc1cccc(C(=O)NC(=S)Nc2ccc3[nH]c(=O)[nH]c3c2)c1 | -5 | -7 | 2% | u
COc1ccc2c(c1)CC(C(=O)NCCN1CCN(c3cccc(C)c3C)CC1)CO2 (configuration not stated) | x | x | u | -2%
CC1CCN(C(=O)CSc2c(C(C)C)cnc3c2c(=O)n(C)c(=O)n3C)CC1 | x | x | u | 2%
CCc1cccc(NC(=O)CCS(=O)(=O)c2ccc3nc(C)sc3c2)c1 | x | x | 5% | -2%
COc1cc(/C=N/NC(=O)c2csc3c2CCCC3)ccc1OCCN1CCOCC1 | 26 | 26* | u | 0%
Cc1nc(CNC(=O)CC2C(=O)NCCN2Cc2ccoc2)nc2c1CCCC2 (configuration not stated) | -7 | -3 | 6% | 14µM*
CC1CC1C(=O)Nc1nc(-c2ccccn2)cs1 (configuration not stated) | 20 | 22* | -10% | 4%
c1ccc(-c2cn(-c3ccccc3)c3[n+]2CCCS3)cc1 | 12 | -2 | u | 2%
Cn1c(SCC(=O)C(C)(C)C)nnc1-c1cccnc1 | 3 | -2 | 21% | 0%
COCC1CCN(C(=O)C2CCC(=O)N(C3CCCC3)C2)CC1 (configuration not stated) | 49 | 15* | 11% | 1%
COc1ccc(Cl)cc1NC(=S)NN1CCOCC1 | -10 | 5 | 7% | 35µM*
Cc1ccc(NC(=O)Nc2ccc(S(N)(=O)=O)cc2)cc1 | 49* | 30* | 21% | 0%
CCN1CCCC(CO)(Cc2ccccc2)C1 (configuration not stated) | 23 | -2 | -4% | u
Cc1ccc(-n2c(N)c(-c3nc4ccccc4n3C)sc2=S)cc1 | 18 | 11* | 25% | -22%
COc1ccc(S(=O)(=O)Cc2ccc(C(=O)N3CCOCC3)o2)cc1 | 6 | -1 | -23% | 28µM*
O=C(NCCc1ccccc1)c1cc(-c2ccco2)on1 | 104* | 45* | 63% | -9%
CC(C)n1c(CCC(=O)O)ccc1-c1ccccc1 | -16 | -7 | 1% | 18µM*
CN(CCc1ccccn1)C(=O)Nc1ccc(F)cc1 | 3 | -5 | -23% | 0%
COc1ccc2[nH]c(C(=O)NCCc3ccccc3)cc2c1 | 85* | 32* | 33% | 11%
CCC(=O)c1ccc(OCCSc2ncccn2)cc1 | 88* | 53* | 7% | 0%
